IL-1B inflam inh: inflammasome signaling inhibition, IL-1 beta readout; THP-1 LPS/ATP IL-1B secretion, AlphaLISA, 16 h; hits give low values; activity change, % at 57.5 µM; hit rate 4.7% among 360,000; in the data active = activity change below about -50%; inconclusive = mostly about -30% to -49%
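THP-1 cells pretreated 1 hr with compounds (up to 57.5 uM final), then stimulated with LPS (250 ng/mL final) plus ATP (1.25 mM final); secreted IL-1B measured by AlphaLISA after 16 hr, decreased signal indicating inhibition.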
LDHA inh: LDHA (human) enzyme inhibition | P00338 | purified LDHA, NADH/diaphorase-resazurin fluorescence; hits give low values | activity change, % (values are at about 110 or 230 µM) | hit rate 0.15% among 480,000 | AID 1347041; in the data active = activity change below about -30%; inconclusive = mostly about -25% to -30%
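Enzyme activity of human lactate dehydrogenase 5 (2 nM; 0.06 mM NADH, 0.2 mM pyruvate, 5 min, RT) is measured via a resazurin/diaphorase fluorescence readout of residual NADH.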
DT40 TDP1 CPT: growth inhibition of DT40 Tdp1-/-;hTDP1 cells with camptothecin (screen for TDP1 inhibitors); chicken DT40 Tdp1-/-;hTDP1 cells + 20 nM CPT, ATP luminescence, 48 h; hit rate 12% among 420,000; Potency, µM (doses to about 46.2 µM), usual class: inhibitors; also: nearly all actives have a fitted effect of over 55% in size
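Chicken DT40 Tdp1-/- cells complemented with human TDP1, 400 cells/well, exposed to compounds plus 20 nM camptothecin for at least 48 h at 37 C; viability read as ATP content by CellTiter-Glo luminescence.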
RORg inh: ROR gamma (mouse) transcription inhibition; hit rate 5.4% among 310,000; Potency, µM (doses to about 53.6 µM), usual class: inhibitors; P51450; AID 2551; Drosophila S2 Gal4-RORgamma UAS-luciferase reporter, 20 h; also: nearly all actives have a fitted effect of over 60% in size
Target sequence (P51450 whole entry, looked up, the tested form may be a part): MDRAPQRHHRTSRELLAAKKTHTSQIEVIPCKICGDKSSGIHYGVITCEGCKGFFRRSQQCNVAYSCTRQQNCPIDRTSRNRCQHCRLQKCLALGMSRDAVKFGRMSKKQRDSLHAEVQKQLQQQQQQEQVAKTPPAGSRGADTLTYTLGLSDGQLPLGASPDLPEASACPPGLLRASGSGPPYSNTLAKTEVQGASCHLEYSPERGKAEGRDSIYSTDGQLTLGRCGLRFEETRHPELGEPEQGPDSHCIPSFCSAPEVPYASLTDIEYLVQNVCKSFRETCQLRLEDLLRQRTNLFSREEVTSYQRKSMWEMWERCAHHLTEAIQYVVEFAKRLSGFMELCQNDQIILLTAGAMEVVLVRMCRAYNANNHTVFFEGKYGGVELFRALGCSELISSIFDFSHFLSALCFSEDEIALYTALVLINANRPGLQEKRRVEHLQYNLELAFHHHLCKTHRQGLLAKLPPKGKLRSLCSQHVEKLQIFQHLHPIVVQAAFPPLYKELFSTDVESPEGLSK
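Drosophila Schneider cells stably carrying a metallothionein-driven Gal4 DBD–ROR gamma fusion and a UAS-Photinus luciferase reporter were exposed to compound for 1 hr, then induced with copper sulfate (700 uM final) for 20 hr at ambient temperature before luminescence reading.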
TDP1 cell noCPT: qHTS for Inhibitors of human tyrosyl-DNA phosphodiesterase 1 (TDP1): qHTS in cells in absence of CPT. DT40 Tdp1-/- hTDP1 cells, no CPT, ATP luminescence, 48 h. Potency, µM (titrated, usually from 46.2 µM), actives largely listed as inhibitors. hit rate 15% among 420,000. AID 686978, 2013; also: nearly all actives have a fitted effect of over 55% in size
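DT40 Tdp1-/-;hTDP1 cells, no CPT (DMSO vehicle only), 400 cells/well; compounds pin-transferred; ≥48 hr, 37 °C; CellTiter-Glo 30 min RT dark, luminescence read.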
Gal4-VP16 FLuc: counter-screen for ROR gamma inhibitors: Gal4-VP16 reporter | hit rate 3.5% among 310,000 | AID 2546 | Potency, µM (doses to about 53.6 µM), hits mostly inhibitors | Drosophila S2 Gal4-VP16 UAS-luciferase, luminescence, 20 h;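 also: Gal4-VP16 expression switched on by copper sulfate through the metallothionein promoter; nearly all actives have a fitted effect of over 50% in size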
A number is an active result. Rows were chosen to be rich in hits. Some 18% of all compounds tested hit in one or more screens of this group. Unless noted, calls follow the shape of the dose curve; as a rule, active = well fitted curve in the direction sought with a large enough effect; inconclusive = small, poorly fitted or top-dose-only effect, or another doubt; inactive = no such curve, though single readings can be large; an effect the other way counts as inactive or inconclusive.

How did COc1ccc(O)c(-c2cc(-c3ccc(F)cc3)n[nH]2)c1 do in these assays?
IL-1B inflam inh: -51; LDHA inh: inactive; DT40 TDP1 CPT: inactive; RORg inh: 13µM; TDP1 cell noCPT: inconclusive; Gal4-VP16 FLuc: inconclusive

Results for COc1ccc(N=C/C=C2\C=C(c3ccccc3)OC(C)(C)O2)cc1 ?
IL-1B inflam inh: inactive; LDHA inh: inactive; DT40 TDP1 CPT: 16.4µM; RORg inh: inactive; TDP1 cell noCPT: inconclusive; Gal4-VP16 FLuc: inactive

What do the screens show for `Cc1ccc(S(=O)(=O)NCC2CCC(C(=O)N[C@H](C)C(=O)N3CCc4ccccc4C3)CC2)cc1` (stereo not given in full)?
LDHA inh: inactive

Results for CN(C)S(=O)(=O)c1ccc2c(c1)N(CC(=O)N1CCN(c3cccc(Cl)c3)CC1)CCS2 ?
LDHA inh: inactive

What do the screens show for `O=C1CCCN1CCCNCC(=O)N1c2ccccc2Sc2ccccc21`?
IL-1B inflam inh: inactive; LDHA inh: -41.1; DT40 TDP1 CPT: inactive; RORg inh: inactive; TDP1 cell noCPT: inactive; Gal4-VP16 FLuc: inactive

What do the screens show for `COc1ccc(C2CC(c3ccc(Br)cc3)=NN2C(=O)CSC2=NCCS2)cc1` (stereo not given)?
IL-1B inflam inh: -65; LDHA inh: inactive; DT40 TDP1 CPT: 16µM; RORg inh: inactive; TDP1 cell noCPT: 16µM; Gal4-VP16 FLuc: inactive

What do the screens show for `Cc1cc(C(=O)NNC(=S)NCc2ccccc2)cs1`?
IL-1B inflam inh: inactive; LDHA inh: inactive; DT40 TDP1 CPT: inactive; RORg inh: inactive; TDP1 cell noCPT: inconclusive; Gal4-VP16 FLuc: inactive

Results for COCCn1c(SCC(=O)N2CCc3ccccc3C2)nc2cc(Cl)ccc2c1=O ?
IL-1B inflam inh: -76; LDHA inh: inactive; DT40 TDP1 CPT: inconclusive; RORg inh: inactive; TDP1 cell noCPT: 15µM; Gal4-VP16 FLuc: inactive

Results for O=S(=O)(Nc1cc(C(F)(F)F)ccc1N1CCOCC1)c1ccccc1 ?
IL-1B inflam inh: inactive; LDHA inh: inactive; DT40 TDP1 CPT: inactive; RORg inh: inactive; TDP1 cell noCPT: inactive; Gal4-VP16 FLuc: inactive

Results for Oc1c(Br)cc(Br)cc1C=Nc1ccc(F)c(Cl)c1 ?
LDHA inh: inactive

What do the screens show for `Cc1ccccc1-c1nc(N(C)C)c2ccccc2n1`?
DT40 TDP1 CPT: inactive; RORg inh: inactive; TDP1 cell noCPT: inactive; Gal4-VP16 FLuc: inactive

How did Cc1ccc(C)c(S(=O)(=O)Nc2ccc3sc(C)nc3c2)c1 do in these assays?
IL-1B inflam inh: inactive; LDHA inh: inactive; DT40 TDP1 CPT: inconclusive; RORg inh: inactive; TDP1 cell noCPT: inconclusive; Gal4-VP16 FLuc: inactive

What do the screens show for `COC(=O)CN1C(=O)CSc2ccc(S(=O)(=O)Nc3cccc(C)c3)cc21`?
LDHA inh: inactive; DT40 TDP1 CPT: inconclusive; TDP1 cell noCPT: 23µM

How did CCOC(=O)c1cc(N)ccc1N1CCOCC1 do in these assays?
LDHA inh: inactive

What do the screens show for `O=C(COc1ccc2c(c1)C(=O)CC1(CCCCC1)O2)NCc1ccccc1`?
IL-1B inflam inh: inactive; LDHA inh: inactive; DT40 TDP1 CPT: inconclusive; RORg inh: inactive; TDP1 cell noCPT: 21µM; Gal4-VP16 FLuc: inactive

How did CC(C)(C)NC(=O)COC(=O)C(c1ccccc1)c1ccccc1 do in these assays?
LDHA inh: inactive

How did CCNC(=S)Nc1ccc(OCC)cc1 do in these assays?
IL-1B inflam inh: inactive; LDHA inh: inactive; DT40 TDP1 CPT: inactive; RORg inh: 13µM; TDP1 cell noCPT: inactive; Gal4-VP16 FLuc: inconclusive

Results for CSc1ccc(NC(=O)Cc2cccs2)cc1 ?
LDHA inh: inactive

What do the screens show for `Cc1ccc(/C=C2\SC(=S)N(CCC(=O)N3CCOCC3)C2=O)cc1`?
IL-1B inflam inh: inactive; LDHA inh: inactive; DT40 TDP1 CPT: 16.4µM; RORg inh: inactive; TDP1 cell noCPT: 18.4µM; Gal4-VP16 FLuc: inactive

Results for Nc1cccc(C(=O)Nc2ccc3nc(-c4cccnc4)[nH]c3c2)c1 ?
IL-1B inflam inh: inactive; LDHA inh: inactive; DT40 TDP1 CPT: inactive; RORg inh: inactive; TDP1 cell noCPT: inactive; Gal4-VP16 FLuc: inactive

Bioassay records as filed in PubChem.
